Screening data from PubChem.
Hits are enriched below; roughly 2.9% of the tested compounds scored in any of these assays.
KLK7 zymogen act – activates the human kallikrein-7 zymogen | activation, % at 7 µM | actives 0.9% (n = 370,000) | AID 652039 | purified proKLK7, EDANS-DABCYL substrate fluorescence; 100% is mature enzyme control, 0% vehicle | P49862;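 active means activation above the mean of all tested compounds plus 3 SD, computed per campaign excluding outliers beyond control limits, cut at about 13% in these data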
ADAM10 inh – ADAM10 inhibition, QFRET primary screen | O14672 | recombinant ADAM10, EDANS/DABCYL FRET peptide cleavage, 3 h | inhibition, % at 7 µM | actives 0.62% (n = 370,000) | AID 720582;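 active means inhibition above a per-campaign cutoff equal to the mean of compounds falling between control-based bounds plus 3 SD, cut at about 20% in these data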;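 further: 0% = DMSO wells while the 100% control is not disclosed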
PLCb3 inh – inhibitors of human phospholipase C beta3 | Q01970 | inhibition, % at 12.2 µM | actives 0.18% (n = 370,000) | Purified PLC-beta3, fluorogenic substrate, fluorescence | AID 720704; in the data active means inhibition above about 11%;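 further: 0% = median of compound wells on plate and 100% = full blocker control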
PLC-gamma1 inh – PLC-gamma1 (human) inhibition, primary screen | inhibition, % at 12.2 µM | purified PLC-gamma1, fluorogenic substrate, fluorescence | AID 720700 | actives 0.84% (n = 370,000) | P19174; in the data active means inhibition above about 9.5%
ADAM17 inh – inhibits human ADAM17; recombinant ADAM17, EDANS/DABCYL FRET peptide cleavage; inhibition, % at 6.95 µM; actives 0.83% (n = 370,000);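 active means inhibition above the mean of compounds lying between control limits plus 3 SD, set per campaign, cut at about 8.5% in these data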;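 further: 0% = DMSO-only wells as the low control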
ADAM10 confirm – human ADAM10 inhibition, confirmation | shares compounds with ADAM10 inh | ADAM10 QFRET peptide cleavage, EDANS fluorescence | inhibition, % at 6.95 µM | actives 1% (n = 2,100) | AID 743208;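 active means inhibition above about 20% chosen separately for each screening run, limit read from the data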;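 further: 0% = DMSO wells and 100% = marimastat wells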
ADAM17 ctr – ADAM17 inhibition, counter-screen for ADAM10 exosite hits; shares compounds with ADAM10 inh; ADAM17 QFRET peptide cleavage, EDANS fluorescence; inhibition, % at 6.95 µM; actives 0.5% (n = 2,100);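 active means mean triplicate inhibition above the solvent-only control wells' mean plus 3 SD, cut at about 12% in these data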;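 further: 0% = DMSO wells and 100% = marimastat wells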
ADAM10 counter – counter-screen for ADAM17 exosite inhibitors: inhibitors of human ADAM10. actives 47% (n = 2,900). AID 743256. shares compounds with ADAM17 inh. inhibition, % at 6.95 µM. recombinant ADAM10, EDANS/DABCYL FRET peptide cleavage, 3 h;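 active means mean inhibition over the triplicate runs exceeds the activity threshold set in the earlier primary screen, cut at about 20% in these data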;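 further: 0% = DMSO wells and 100% = marimastat wells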
ADAM17 confirm – human ADAM17 inhibition, confirmation; recombinant ADAM17, EDANS/DABCYL QFRET peptide cleavage; shares compounds with ADAM17 inh; inhibition, % at 6.95 µM; actives 65% (n = 2,900); AID 743257;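 active means mean inhibition across replicates above the hit cutoff set in the primary screen, cut at about 8.5% in these data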;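 further: 0% = DMSO wells and 100% = marimastat wells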
Numbers without * were called inactive.

For O=C(Nc1ccccc1)OCCOc1ccc(Cl)cc1Cl the results were KLK7 zymogen act 1, ADAM10 inh 32*, PLCb3 inh 7, PLC-gamma1 inh 6, ADAM17 inh 12*, ADAM10 confirm 5, ADAM17 ctr 2, ADAM10 counter 28* and ADAM17 confirm 15*.
Screening C[C@H]1CN([C@@H](C)CO)C(=O)Cc2cc(NC(=O)CCC(F)(F)F)ccc2O[C@H]1CN(C)Cc1ccc(C(F)(F)F)cc1 returned KLK7 zymogen act 0, ADAM10 inh 25*, PLCb3 inh 6, PLC-gamma1 inh 4, ADAM17 inh 11*, ADAM10 confirm 2, ADAM17 ctr 2, ADAM10 counter 27* and ADAM17 confirm 16*.
For Cc1ccc(C2=C(O)C(=O)C(c3ccc(C)cc3)=C(O)C2=O)cc1 the results were KLK7 zymogen act -1, ADAM10 inh -5, PLCb3 inh -4, PLC-gamma1 inh -7 and ADAM17 inh -1.
CC(=NNC(=O)CSc1nnc(-c2ccc(C(C)(C)C)cc2)n1-c1ccccc1)c1cccc2ccccc12 was read as KLK7 zymogen act 0, ADAM10 inh 23*, PLCb3 inh -1, PLC-gamma1 inh 0, ADAM17 inh 8.9*, ADAM10 confirm 14, ADAM17 ctr 4, ADAM10 counter 17 and ADAM17 confirm 13*.
For Cc1ccccc1C(=O)OCC(=O)Nc1cccc(S(=O)(=O)N2CCCCC2)c1 the results were KLK7 zymogen act 1, ADAM10 inh -3, PLCb3 inh 0, PLC-gamma1 inh 0 and ADAM17 inh 2.
Screening COc1cc(C(C(=O)NC2CCCCC2)N(Cc2cccs2)C(=O)Cc2c[nH]c3ccccc23)cc(OC)c1OC (stereo not given) returned KLK7 zymogen act 1, ADAM10 inh -5, PLCb3 inh 2, PLC-gamma1 inh -2 and ADAM17 inh 3.
Screening Cc1ccc(N(C(=O)CNC(=O)c2ccco2)C(C(=O)NC2CCCCC2)c2cccnc2)cc1F (stereo not given) returned KLK7 zymogen act 0, ADAM10 inh 3, PLCb3 inh -2, PLC-gamma1 inh 1 and ADAM17 inh -2.
Screening O=C(Nc1nc2ccccc2s1)C1CCCN1S(=O)(=O)c1ccc(Cl)cc1 (stereo not given) returned KLK7 zymogen act 0, ADAM10 inh 30*, PLCb3 inh 10, PLC-gamma1 inh 5, ADAM17 inh 11*, ADAM10 confirm 2, ADAM17 ctr 0, ADAM10 counter 33* and ADAM17 confirm 17*.
COC(=O)c1nc2n(n1)C(c1cc(OC)ccc1OC)C(C(=O)OC1CCCCC1)=C(C)N2 (stereo not given) was read as KLK7 zymogen act 0, ADAM10 inh -4, PLCb3 inh -2, PLC-gamma1 inh 2 and ADAM17 inh -1.
COc1cc([N+](=O)[O-])ccc1-c1ccc(C(=O)Nc2ccc(NC(C)=O)cc2)o1 was read as KLK7 zymogen act -1, ADAM10 inh -5, PLCb3 inh -2, PLC-gamma1 inh 0 and ADAM17 inh -2.
Screening COc1cc(C(=O)c2ccccc2)c(OC)cc1C(=O)Nc1ccc(O)cc1 returned KLK7 zymogen act 0, ADAM10 inh 30*, PLCb3 inh 8, PLC-gamma1 inh 6, ADAM17 inh 15*, ADAM10 confirm -1, ADAM17 ctr 1, ADAM10 counter 0 and ADAM17 confirm 3.
Screening Cc1oc2c(CN3CCCCC3C)c(O)ccc2c(=O)c1-c1ccc(Br)cc1 (stereo not given) returned KLK7 zymogen act 10, ADAM10 inh inactive, PLCb3 inh inactive, PLC-gamma1 inh inactive and ADAM17 inh -358.
`COC(=O)c1cc2occc2n1CC(=O)Nc1cc(OC)cc(OC)c1` gave KLK7 zymogen act 1, ADAM10 inh 0, PLCb3 inh -4, PLC-gamma1 inh -4 and ADAM17 inh 0.
Cc1ccc(S(=O)(=O)N(CC(=O)N=Nc2c(O)[nH]c3ccccc23)c2ccc(C)c(C)c2)cc1 was read as KLK7 zymogen act 0, ADAM10 inh 23*, PLCb3 inh 8, PLC-gamma1 inh 8, ADAM17 inh 8.9*, ADAM10 confirm 8, ADAM17 ctr 3, ADAM10 counter 26* and ADAM17 confirm 18*.
